JMJD2A Tudor inh = blocks the human JMJD2A Tudor domain; AlphaScreen JMJD2A-Tudor / H3K4me3 peptide binding; Potency, µM (doses to about 114 µM), for the others: at the highest dose activity change, negative = inhibition, hits mostly inhibitors; actives 4.4% (n = 390,000); AID 504339; also: potency is read from the fitted curve at half-maximal effect; % is scaled to controls: 0 for no effect and ±100 for the full control effect; nearly all actives have a fitted effect of over 50% in size
PLK1 PBD block = PLK1 (human) polo-box domain binding inhibition | actives 2.8% (n = 360,000) | AID 720504 | Plk1 PBD binding of FITC phosphopeptide, fluorescence polarization | P53350 | Potency, µM, for inactives: max response, negative = inhibition, actives largely listed as inhibitors; also: potency is read from the fitted curve at half-maximal effect; series mostly up to about 57 µM; % is scaled to controls: 0 for no effect and ±100 for the full control effect; nearly all actives have a fitted effect of over 65% in size
HP1b chromo inh = inhibitors of HP1-beta chromodomain binding to methylated histone tails; AID 540317; Potency, µM (top dose mostly 114 µM), for the others: at the highest dose activity change, negative = inhibition, usual class: inhibitors; AlphaScreen HP1-beta / biotin-H3K9me3 peptide binding; P83916; actives 0.56% (n = 390,000); also: potency is read from the fitted curve at half-maximal effect; nearly all actives have a fitted effect of over 70% in size
Target sequence (P83916 whole entry, looked up): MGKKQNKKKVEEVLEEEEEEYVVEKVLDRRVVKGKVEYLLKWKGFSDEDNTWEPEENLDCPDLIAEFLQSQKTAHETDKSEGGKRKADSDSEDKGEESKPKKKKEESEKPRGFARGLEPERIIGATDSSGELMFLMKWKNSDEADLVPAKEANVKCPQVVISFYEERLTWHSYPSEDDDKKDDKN
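HP1-beta protein (50 nM final) preincubated 30 min at room temperature with biotinylated H3(1-18)K9me3 peptide (50 nM) in PBS pH 7.4, 0.01% Tween-20, then compound added for 30 min. AlphaScreen streptavidin donor/nickel chelate acceptor beads (10 ug/mL final), 30 min dark, luminescence read.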
BAZ2B block = BAZ2B (human) inhibition. AlphaScreen BAZ2B-H3K14Ac peptide displacement. Potency, µM (top dose mostly 114 µM), inactives show at the highest dose activity change, negative = inhibition, actives largely listed as inhibitors. actives 4.4% (n = 360,000). AID 504333; also: potency is read from the fitted curve at half-maximal effect; % is scaled to controls: 0 for no effect and ±100 for the full control effect; nearly all actives have a fitted effect of over 60% in size
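Complex of BAZ2B and biotin-H3K14Ac (50 nM apiece) forms over 30 min at RT, then faces library compounds up to 110 uM for another 30 min; AlphaScreen beads added, 20 min dark incubation, luminescence read.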
G9a inh = inhibitors of human histone lysine methyltransferase G9a | Potency, µM (highest dose often 102 µM), for the others: at the top dose activity, negative = inhibition, hits mostly inhibitors | actives 8.8% (n = 350,000) | AID 504332 | Q96KQ7 | G9a H3K9 monomethylation, AlphaScreen, 2 h; also: potency is read from the fitted curve at half-maximal effect; % is scaled to controls: 0 for no effect and ±100 for the full control effect; nearly all actives have a fitted effect of over 75% in size
Target sequence (Q96KQ7 913-1193 limits assumed): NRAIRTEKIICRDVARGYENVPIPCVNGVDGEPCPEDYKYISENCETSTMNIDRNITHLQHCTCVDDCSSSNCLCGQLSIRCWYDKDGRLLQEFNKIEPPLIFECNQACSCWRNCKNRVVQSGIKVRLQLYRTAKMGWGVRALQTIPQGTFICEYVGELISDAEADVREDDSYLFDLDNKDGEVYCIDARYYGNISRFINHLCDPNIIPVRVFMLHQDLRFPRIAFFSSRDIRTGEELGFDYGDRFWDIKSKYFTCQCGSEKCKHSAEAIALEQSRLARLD
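G9a (20 nM) preincubated 15 min RT with compounds, then 500 nM biotinylated H3K9 peptide and 20 uM SAM added; 2 h RT reaction. Monomethyl-H3K9 product detected by AlphaScreen with anti-H3K9me1 antibody, streptavidin donor and anti-rabbit IgG acceptor beads.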
PI5P4Ka inh = PI5P4K alpha (human) kinase inhibition; P48426; PI5P4Kalpha enzyme, ADP-Glo luminescence, 60 min; stronger effect = lower value; max response, %; actives 1.2% (n = 330,000); active = max response of -50% or lower; inconclusive = between -30% and -50%; inactive = -30% or higher; also: value at the top dose of about 77 µM; % is scaled to controls: 0 for no effect and ±100 for the full control effect
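Luminescence from ADP-Glo served as readout of PI5P4Kalpha activity in a qHTS format. Reaction: enzyme, substrate, compound, ATP at 5 microM final, 60 min at RT.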
The depositor's hits bear a star; ? = inconclusive; . = no result given; ! = repeats disagree; [ ] = another dose, or the depositor's remark. Most compounds without a hit are left out; they make up all but 12% or so of the library. Unless noted, calls follow the shape of the dose curve; as a rule, active = well fitted curve in the direction sought with a large enough effect; inconclusive = small, poorly fitted or top-dose-only effect, or another doubt; inactive = no such curve, though single readings can be large; an effect the other way counts as inactive or inconclusive.

SMILES	JMJD2A Tudor inh	PLK1 PBD block	HP1b chromo inh	BAZ2B block	G9a inh	PI5P4Ka inh
C#CCOCCOCCOCCNc1nc(N2CCN(C(=O)[C@H](CCCCN)n3cc([C@@H](N)[C@H](C)CC)nn3)CC2)nc(N2CCN(C(=O)[C@H](CCC(=O)O)n3cc([C@@H](N)CCCCN)nn3)CC2)n1	?	1.4%	64.8%	.	.	11.1
Cc1ccccc1C(=O)N1CCN(C(c2ccccc2)c2ccccc2)CC1	-22.0%	-3.8%	34.2%	-25.3%	-18.5%[59 µM]	5.5
C#CC(CC)(CC)NC(=O)c1cc(S(=O)(=O)N2CCCCC2)ccc1N1CCOCC1	6.2%	-0.5%	42.8%	-5.3%	-2.8%	-3.0
O=C(O)c1cccc2c(-c3ccccc3)c(-c3ccccc3)[nH]c12	?	23.8µM*	-25.4%	?	.	18.0
O=C(CN1CCN(Cc2ccc3c(c2)OCO3)CC1)Nc1ccc2[nH]c(=O)[nH]c2c1	-8.9%	0.0%	13.0%	.	.	-4.9
Oc1ccc(O)c(Cc2nc3ccccc3[nH]2)c1	10µM*	-17.3%	?	-34.0%	3.16µM*	-8.1
Cc1ccc(C)c(NC(=O)CCc2ccc(S(=O)(=O)NC3CCCCC3)cc2)c1	-26.0%[11.4 µM]	6.7µM*	-11.2%	7.8%	5.3%	-29.3
CCN(CC)S(=O)(=O)c1ccc(N2CCOCC2)c(NC(=O)CN2C(=O)NC3(CCCC3)C2=O)c1	-7.5%	-1.9%	35.2%	.	.	1.0
Cc1cc(-c2csc(N)n2)c(C)n1CCc1ccccc1	44.7µM*	?	-18.0%	44.7µM*	?	?
CCOc1ccc(CCN2C(=S)N([C@@H](Cc3ccc(O)cc3)CN3CCC[C@@H]3CN3C(=S)NC[C@@H]3CC(C)C)C[C@@H]2CC(C)C)cc1	.	-12.3%	.	.	.	0.4
COC(=O)CC1Oc2ccc(F)cc2-n2cc(-c3ccc(C)cc3)nc21 (stereo not drawn)	-17.5%	.	-1.3%	-15.9%	-1.6%[59 µM]	.
Cc1ccc(C(=O)N/C(=C/c2ccc(Cl)cc2)C(=O)NCC2CCCO2)cc1 (stereo not drawn)	3.0%	3.6%	33.2%	6.2%	21.9%[59 µM]	0.6
Cc1ccc(S(=O)(=O)N2CCN(c3cc4c(cc3[N+](=O)[O-])n(C)c(=O)n4C)CC2)cc1	-33.5%	-3.9%	-11.5%	?	?	.
O=C(CS(=O)(=O)c1cccc2nsnc12)Nc1ccc(F)cc1	-18.1%	.	8.0%[57 µM]	-3.8%	11.3%[59 µM]	.
COc1cccc(C2C(C(=O)c3ccco3)=C(O)C(=O)N2CCCN2CCOCC2)c1OC (stereo not drawn)	-7.0%	-14.8%	34.4%	.	.	3.0
COC(=O)C(C(=O)OC)C1C=CCN(C(C)=O)C1 (stereo not drawn)	-12.9%	-5.0%	77.3%	.	.	5.6
O=C(Cn1c(-c2ccccc2)c[n+]2ccsc12)c1ccccc1	-6.8%	-9.1%	25.0%	-13.8%	?	-0.3
CN(CC(=O)Nc1cccc(F)c1)C(=O)c1ccc(N2CCCCC2)c([N+](=O)[O-])c1	?	4.9%	-6.5%	?	14.3%[0.501 µM]	-0.3
O=C(NNC(=O)c1ccc(F)cc1)C(=O)N1CCCCC1	25.1µM*	-9.6%	10.0%	8.0%	?	-0.3
CCc1ccccc1OCCCN1CCCC1	-88.9%	1.3%	-14.7%	?	50.1µM*	7.2
CC(=O)OCC1=C(C(=O)O)N2C(=O)C(NC(=O)Cn3nc(C(F)F)c(Cl)c3C)C2SC1 (stereo not drawn)	-13.8%	-27.8%	14.4%	-35.2%	50.1µM*	-4.7
Cc1ccccc1OCC(=O)NC(=S)Nc1ccc(N2CCOCC2)c(Cl)c1	-7.2%	-11.9%	4.9%	5.9%	?	3.3
CCOc1ccc(NC(=O)CC2C(=O)N(c3cccc(C)c3)C(=O)N2CCC2=CCCCC2)cc1 (stereo not drawn)	?	.	42.8%	-11.5%	0.0%[59 µM]	.
Cc1[nH]nc2c1C(c1ccsc1)C(C#N)=C(N)O2 (stereo not drawn)	-14.7%	?	17.5%	-3.9%	-21.4%[59 µM]	-59.7*
Cc1ccccc1-n1c(=O)c2c3c(sc2n2cnnc12)CCCC3	-1.4%	.	41.4%	-2.4%	-7.2%[59 µM]	.
SMILES	JMJD2A Tudor inh	PLK1 PBD block	HP1b chromo inh	BAZ2B block	G9a inh	PI5P4Ka inh
Cc1ccc(C(=O)N2CCCCCC2)cc1S(=O)(=O)Nc1ccccc1	-27.8%	-5.3%	14.3%	-2.5%	.	-7.7
O=C(Nc1nnc(-c2ccccn2)o1)c1cccc(Br)c1	?	-12.9%	29.7%	?	-9.8%	-9.9
O=C1CN=C(Nc2ccccc2Cl)N1Cc1ccc2c(c1)OCO2	89.1µM*	-28.0%	69.5%	-8.5%	?	-3.3
O=C(O)Cc1sc(N/N=C\c2ccccc2)nc1-c1ccccc1	?	11.9µM*	-23.0%	?	3.16µM*	?
O=C(O)c1ccc2c(c1)C(=O)N([C@H](Cc1cccc3ccccc13)C(=O)O)C2=O	-21.4%	.	.	-38.6%	5.7%[12.7 µM]	.
COCCNCCCCOc1ccccc1-c1ccccc1	3.16µM*	-3.5%	?	56.2µM*	7.08µM*	-1.3
COc1ccccc1N1CCN(C(=O)CSc2ncnc3scc(-c4ccccc4)c23)CC1	?	15µM*	-20.5%	-27.8%	12.5%[59 µM]	-21.4
C[C@@H]1CN([C@H](C)CO)C(=O)c2cc(C3=CCCCC3)cnc2O[C@@H]1CN(C)Cc1ccccc1C(=O)O	.	-10.0%	.	.	.	0.3
Cc1ccc(-c2c(C(=O)N/N=C/C3CCCCC3)nnn2-c2nonc2N)cc1	-3.0%	3.3%	56.4%	79.4µM*	0.6%	0.0
COc1cn(CC(=O)Nc2ccc(C)cc2C)c(CN2CCCCC2)cc1=O	-2.7%	.	21.0%	-2.4%	-3.4%[59 µM]	.
COc1cccc(-n2nnnc2SCC(=O)Nc2ccc(NC(C)=O)cc2)c1	?	23.8µM*	2.6%	1.2%	19.2%	-14.3
Cc1ccc(NC(=O)CSc2nc(-c3cccs3)nc3cc(=O)[nH]n23)cc1C	79.4µM*	.	-21.2%	50.1µM*	24.7%[12.7 µM]	.
COC(=O)c1ccc(C)c(NC(=O)CN(c2ccccc2)S(=O)(=O)N(C)C)c1	-13.5%[11.4 µM]	21.2µM*	-1.4%	-13.3%	5.7%	-16.9
Cc1ccc(NC(=S)N(N)CCO)cc1	?	?	17.2%	79.4µM*	44.7µM*	-5.6
COC(=O)c1sc2nc(N)c(C#N)cc2c1N	-15.0%	1.7%	15.3%	-31.8%	44.7µM*	79.0
Cc1c(Cc2ccccc2)sc(NC(=O)Cc2ccccc2)c1C(N)=O	-31.3%	10.6µM*	-51.8%	.	.	-28.3
CCCCOc1cc(NCc2ccccc2)c2ncn(C(C)C)c2c1	39.8µM*	-3.9%	?	.	.	1.4
CN(C)S(=O)(=O)c1ccc(SCC(=O)Nc2ccc3c(c2)OCCO3)nc1	-20.0%	-20.9%	9.0%	13.2%	39.8µM*	-7.0
COc1ccc(N(CC(=O)NC2CC3CCC2C3)S(=O)(=O)c2ccc(C)c([N+](=O)[O-])c2)cc1 (stereo not drawn)	-27.1%	-7.5%	-14.4%	-18.7%	-18.7%	-3.8
CCOC(=O)c1nnsc1Nc1ccc(C)c(C)c1	19.6%	-2.3%	71.5%	1.4%	7.08µM*	1.5
Cn1c(=O)n(C)c2cc([N+](=O)[O-])c(N3CCN(C(=O)c4cccc(F)c4)CC3)cc21	-13.4%	-4.7%	-0.9%	50.1µM*	?	-0.2
CCOc1ccc(Cl)cc1CNCCCSc1nnnn1C	0.0%	.	48.1%	-1.6%	1.8%[59 µM]	.
Cc1ccc(N=Nc2c(=O)[nH]n3c(=O)cc(C)[nH]c23)cc1	?	-8.0%	-16.8%	50.1µM*	?	?
CCN(CC)S(=O)(=O)c1ccc(N2CCOCC2)c(NC(=O)C(=O)c2c(-c3ccccc3)cc3ccccn23)c1	-31.6%	-20.1%	-26.3%	-34.0%	35.5µM*	2.3

From PubChem BioAssay
